Values joined by “and” are separate entries in the source; they are usually repeats but may differ in a detail not shown here. Equal values may be shown once. This is part of a sample that, as a whole, favours compounds with a hit. Of some 83,000 tested, about 20% had one in any assay.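 Plates (96-well) were seeded with cells, treated with compound at one concentration, and incubated for 48 hours before percent growth was determined.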 Active and inactive are the calls of the source. Rule for the calls: active = growth percent below 10; inactive = the rest.

The test system of this experiment is HL-60(TB) leukemia. In words: NCI-60 one-dose screen, 48 h (100 = growth as untreated, 0 = no growth, -100 = all killed). To be noted: 10 µM unless noted.
Take `COc1cccc(-c2nn(-c3ccccc3)cc2-c2ccnc(NCCNC(=O)Nc3cccc(C(F)(F)F)c3)c2)c1`: the growth was 2.15% (active).

Consider `O=Cc1ccc([N+](=O)[O-])s1`, for which the growth was 81.9% (inactive).

With `CN1C2CCC1CN(c1cnc(C(=O)Nc3cc(F)cc4cccnc34)cn1)C2`, the growth is 5.69% (active).

In the case of `COc1cc(/C=C/C(=O)C(C(=O)/C=C/c2ccc(OC(=O)CCNC34CC5CC(CC(C5)C3)C4)c(OC)c2)C(=O)CCNC23CC4CC(CC(C4)C2)C3)ccc1OC(=O)CCNC12CC3CC(CC(C3)C1)C2` (stereo unspecified), the growth was -30.3% (active).

`COc1cc(-c2csc(NC(=O)c3cc(-n4cnc(C)c4)cc(C(F)(F)F)c3)n2)cc(OC)c1OC`: the growth is 61% (inactive).

With `O=C1CCC(N2C(=O)c3cccc(NCCOCCOCCNC(=O)c4cc5c(o4)C(=O)c4ccccc4C5=O)c3C2=O)C(=O)N1` (stereo unspecified), the growth was -9.95% (active).

In the case of `CCOc1ccc2c(S(=O)(=O)O)cccc2c1[N+](=O)[O-]`, the growth is 113% (inactive) and 95.7% (inactive).

On to `CS(=O)(=O)c1ccc(-c2cc(-c3nnc(SCC(=O)Nc4ccc(C(=O)/C=C/c5ccc(Cl)cc5)cc4)n3-c3ccccc3)c3ccccc3n2)cc1`, for which the growth was 98.9% (inactive).

`Cc1cc(O)c2c(c1)C(=O)c1cc(O)cc(O)c1C2=O`: the growth was 121% (inactive) and 83.6% (inactive).

Regarding `Cc1nc(Nc2ncc(C(=O)Nc3c(C)cccc3Cl)s2)cc(N2CCN(CCO)CC2)n1`, the growth was 107% (inactive) and 35.7% (inactive).

On to `O=C(Nc1ccc(Cl)cc1)Nc1ccc(Cl)c(Cl)c1`, for which the growth is -23.6% (active).
